# Target: Carbonic anhydrase 2 (Homo sapiens) (UniProt P00918)
# Assay: compounds binding carbonic anhydrase 2 – biochemical, small-molecule microarray, Alexa647-labelled CAII, profiling panel (AID 1122)
# Details: CAII-A647 binding fluorescence, higher = more signal
row,SMILES,composite z-score
1,C=CCNC(=O)[C@@H]1[C@H]2C(=O)O[C@H](c3ccccc3)[C@H](c3ccccc3)N2[C@H](c2ccc(O)cc2)[C@@]12C(=O)N(C(=O)OCCOC)c1ccc(C#CCNC(N)=O)cc12,0.552
2,COCCOC(=O)N1C(=O)[C@@]2(c3cc(C#CCCO)ccc31)[C@H](C(=O)N1CCCCCCC1)[C@H]1C(=O)O[C@H](c3ccccc3)[C@H](c3ccccc3)N1[C@@H]2c1ccc(OCCO)cc1,0.549
3,COC(=O)[C@@]1(CCC(=O)OC(C)(C)C)N=C(c2ccc(OCCCO)cc2)O[C@H]1c1ccccc1N=[N+]=[N-],0.508
4,CCCCCN1CC=CC23O[C@@H]4/C=C\CCC(C)OC(=O)C4[C@H]2C(=O)N(C(C)CO)[C@@H]3C1=O (some centres undefined),0.536
5,Cc1ccc(S[C@]2(C(=O)NC3CC3)CC(=O)N(Cc3ccccc3)[C@@H]2c2ccc(CO)cc2I)cc1,0.742
6,O=C1NC(=O)C2C1C=CC(C(O)c1cccs1)N2Nc1ccc(Cl)cc1Cl (centres undefined),0.723
7,C=CCC(OC(C)=O)[C@@H]1[C@@H](N(Cc2ccc(-c3ccccc3)cc2)C(=O)c2cccc3ccccc23)c2cc(OCCCO)ccc2N1C(=O)c1ccc(-c2ccccc2)cc1 (some centres undefined),0.175
8,CCOC(=O)C[C@H]1[C@H](OC(=O)c2ccc(C(=O)c3ccccc3)cc2)[C@@H](NC(=O)c2ccccc2)c2cc(OCCCO)ccc2N1C(=O)c1ccc2ccccc2n1,0.418
9,COc1cc2c(cc1O)C(C1CC1)N(Cc1sc3ccccc3c1Cl)CC2 (centres undefined),0.76

# Reference: PubChem BioAssay
